Consider eight molecules from PubChem BioAssay.

Test [1] relates to Wnt5a (protein binding on small-molecule microarray). Nature of the test: small molecules binding Wnt5a protein – biophysical, small-molecule microarray, 635/667 nm fluorescence, primary screen (AID 1142).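 Also: fluorescence read at 667 nm with signal to noise per printed feature.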 Conditions: 635 nm fluorescence, higher = more signal.
Test [2] can be described thus: ATP-based viability of Huh7 replicon cells – cell-based, CellTiter-Glo luminescence, basal, 48 h, cytotoxicity control for HCV replication inhibitor project, primary screen (AID 1143).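 Also: Huh7 hepatoma cells carrying a hepatitis C replication reporter with no stimulus; test concentration not given here.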 Conditions: higher = more signal, called active from +8 up or from −8 down. Background: A replicon is a self-replicating genome or part of one, used to study replication in cells.
Test [3] in a line: Pseudomonas biofilm growth suppression – PAO1 strain, BacTiter-Glo luminescence, LB-PBS, primary screen (AID 1144). Particulars: P. aeruginosa PAO1 biofilm, 12 h, higher = more signal.
Test [4] is described as follows: basal CRE-LacZ reporter activity in PC12 – cell-based, unstimulated, primary screen (AID 1145). Conditions: no forskolin, luminescence, 4.5 h, higher = more signal, called active from +8 up or from −8 down.
Test [5] can be described thus: forskolin-driven CRE-LacZ activity in PC12 – cell-based, CRE-LacZ reporter, forskolin-stimulated, primary screen (AID 1146).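 Also: PC12 cells with 6xCRE LacZ reporter stimulated by forskolin 10 µM; beta-galactosidase reporter signal reflecting CREB driven transcription.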 Conditions: luminescence, 4.5 h, higher = more signal, called active from +8 up or from −8 down.
Test [6] concerns the target Streptavidin (Streptomyces avidinii) (UniProt P22629). Nature of the test: compounds binding control protein streptavidin – biophysical, small-molecule microarray, 635/667 nm fluorescence, artefact control for SMM compound annotation, primary screen (AID 1147).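 Also: signal reflects streptavidin binding to arrayed compounds as a control protein.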 Conditions: higher = more signal.
Test [7] in a line: probe aInhba binding on compound microarray – biochemical, small-molecule microarray, 635/667 nm fluorescence, primary screen (AID 1148).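 Also: score merges 667nm spot fluorescence with signal-to-noise for antibody binding to printed compounds.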 Conditions: higher = more signal.
In test [8] the target is Torsin-1A (Homo sapiens) (UniProt O14656). Nature of the test: TOR1A wild-type binding on microarray – cell lysate, small-molecule microarray, lysate, 635/667 nm, primary screen (AID 1149). Conditions: COS7 hTOR1A-WT lysate, 635 nm fluorescence, higher = more signal.
Test [9] has the same target. Nature of the test: torsin A mutant lysate binding on microarrays – cell lysate, small-molecule microarray, COS7 lysate, 635/667 nm fluorescence, primary screen (AID 1150).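 Also: score pools 667 nm emission and signal to noise measuring lysate protein binding.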 Particulars: COS7 hTOR1A mutant lysate, 635 nm fluorescence, higher = more signal.
The test system of test [10] is Sonic hedgehog protein (Shh). Nature of the test: Sonic hedgehog microarray binding compounds – biochemical, small-molecule microarray, 635/667 nm fluorescence, primary screen (AID 1151).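 Also: Shh protein binding to compounds spotted on small-molecule microarray slides; score combines spot fluorescence intensity with signal-to-noise across triplicate slides.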 Particulars: 635 nm fluorescence, higher = more signal.
Test [11] is described as follows: optical density shifts of acrAB sulA E. coli – strain DRC41, OD650, 48 h, E. coli filamentation inducer project, primary screen (AID 1152).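 Also: E. coli MC1000 strain DRC41 lacking acrAB efflux pump and sulA.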 Particulars: higher = more signal, called active from +8 up or from −8 down.
Test [12] in a line: probe aLefty1 binding on compound microarray – biochemical, small-molecule microarray, 635/667 nm fluorescence, primary screen (AID 1153).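 Also: score merges spot fluorescence with signal-to-noise ratio from the scanned slide images.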 Particulars: higher = more signal.
The nature of test [13]: plasmodial surface anion channel blockers, osmotic lysis – cell-based, P. falciparum Indochina, OD700, 1 h, primary screen (AID 1154). Particulars: P. falciparum Indochina infected RBC osmotic lysis, higher = more signal, called active from +8 up or from −8 down.
The nature of test [14]: plasmodial surface anion channel blockers, osmotic lysis – cell-based, P. falciparum Indochina, OD700, 2 h, primary screen (AID 1155).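 Also: lysis reports solute entry through the parasite surface anion channel PSAC.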 Particulars: P. falciparum Indochina infected erythrocytes, higher = more signal, called active from +8 up or from −8 down.
Test [15] in a line: changes in parasitized red cell lysis, either direction – P. falciparum Indochina, OD700, 3 h, PSAC antagonist project, primary screen (AID 1156). Particulars: P. falciparum-infected erythrocytes, osmotic lysis, higher = more signal, called active from +8 up or from −8 down.
Test [16] can be described thus: plasmodial surface anion channel blockers, osmotic lysis – cell-based, P. falciparum Indochina, OD700, 18 h, primary screen (AID 1157). Particulars: P. falciparum Indochina infected erythrocytes, osmotic lysis OD700, 18 h; higher = more signal, called active from +8 up or from −8 down.
A short description of test [17]: S6 kinase pathway phospho-S6 level changes – cell-based, A549, cytoblot, luminescence, serum-stimulated, primary screen (AID 1158).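 Also: serum-stimulated A549 lung adenocarcinoma cells; signal is phosphorylated S6 detected by cytoblot immunostaining with HRP secondary.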 Particulars: 5 h, higher = more signal.
Test [18] has as its target NADPH oxidase 2 (Homo sapiens) (UniProt P04839). Nature of the test: compounds shifting NOX2 Amplex Red fluorescence – cell-based, HEK293-NOX2, PMA-stimulated, NOX inhibitor project, primary screen (AID 1159). Also: test concentration not given here. Particulars: 45 min, higher = more signal, called active from +8 up or from −8 down.
For test [19], the target named is NADPH oxidase 4 (Homo sapiens) (UniProt Q9NPH5). Nature of the test: compounds shifting NOX4 Amplex Red fluorescence – cell-based, HEK293-NOX4, tetracycline-induced, NOX inhibitor project, primary screen (AID 1160). Particulars: HEK293-NOX4, Amplex Red H2O2 fluorescence, 45 min; higher = more signal, called active from +8 up or from −8 down.
Test [20] has as its target NADPH oxidase 5 (Homo sapiens) (UniProt Q96PH1). Nature of the test: compounds shifting NOX5 Amplex Red fluorescence – cell-based, HEK293-NOX5, NOX inhibitor project, primary screen (AID 1161). Particulars: HEK293-NOX5, ionomycin, 45 min, higher = more signal.

Calls of active or inactive are those of the source. Unless noted, no rule for the calls is given here.

Sequence of Streptavidin (Streptomyces avidinii) (P22629 whole entry, looked up): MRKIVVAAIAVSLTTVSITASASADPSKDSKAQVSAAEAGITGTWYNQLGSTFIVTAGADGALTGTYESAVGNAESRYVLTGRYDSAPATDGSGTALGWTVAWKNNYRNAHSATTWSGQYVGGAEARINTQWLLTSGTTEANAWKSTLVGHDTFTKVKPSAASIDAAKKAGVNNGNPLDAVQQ
Sequence of NADPH oxidase 5 (Homo sapiens) (Q96PH1 whole entry, looked up): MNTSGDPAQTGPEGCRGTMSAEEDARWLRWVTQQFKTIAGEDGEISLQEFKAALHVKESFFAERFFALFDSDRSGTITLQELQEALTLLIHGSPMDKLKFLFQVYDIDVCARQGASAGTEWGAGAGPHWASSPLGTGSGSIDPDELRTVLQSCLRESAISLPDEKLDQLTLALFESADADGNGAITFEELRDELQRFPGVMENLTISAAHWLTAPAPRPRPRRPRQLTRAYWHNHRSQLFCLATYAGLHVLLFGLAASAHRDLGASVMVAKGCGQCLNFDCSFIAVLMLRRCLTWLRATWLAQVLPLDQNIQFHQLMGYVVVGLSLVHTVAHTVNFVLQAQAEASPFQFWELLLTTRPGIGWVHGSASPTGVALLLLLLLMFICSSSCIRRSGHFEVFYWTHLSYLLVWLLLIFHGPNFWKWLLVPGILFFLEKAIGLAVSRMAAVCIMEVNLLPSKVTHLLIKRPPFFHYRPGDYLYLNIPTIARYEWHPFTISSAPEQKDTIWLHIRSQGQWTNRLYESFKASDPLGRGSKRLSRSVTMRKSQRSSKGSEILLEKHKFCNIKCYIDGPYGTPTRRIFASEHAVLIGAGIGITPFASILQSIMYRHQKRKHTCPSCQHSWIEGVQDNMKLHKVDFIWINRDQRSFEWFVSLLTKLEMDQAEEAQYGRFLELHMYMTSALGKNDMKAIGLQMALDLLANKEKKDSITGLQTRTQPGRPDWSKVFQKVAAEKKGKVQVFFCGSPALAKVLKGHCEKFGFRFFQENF
Sequence of Torsin-1A (Homo sapiens) (O14656 whole entry, looked up): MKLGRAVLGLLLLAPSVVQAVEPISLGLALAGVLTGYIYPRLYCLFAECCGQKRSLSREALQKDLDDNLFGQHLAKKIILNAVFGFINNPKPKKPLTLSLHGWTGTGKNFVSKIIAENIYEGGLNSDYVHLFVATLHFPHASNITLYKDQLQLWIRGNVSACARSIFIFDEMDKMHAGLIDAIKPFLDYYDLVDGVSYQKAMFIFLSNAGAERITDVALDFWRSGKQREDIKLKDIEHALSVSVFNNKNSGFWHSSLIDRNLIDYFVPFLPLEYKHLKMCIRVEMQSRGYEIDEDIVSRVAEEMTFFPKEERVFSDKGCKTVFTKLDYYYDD
Sequence of NADPH oxidase 4 (Homo sapiens) (Q9NPH5 whole entry, looked up): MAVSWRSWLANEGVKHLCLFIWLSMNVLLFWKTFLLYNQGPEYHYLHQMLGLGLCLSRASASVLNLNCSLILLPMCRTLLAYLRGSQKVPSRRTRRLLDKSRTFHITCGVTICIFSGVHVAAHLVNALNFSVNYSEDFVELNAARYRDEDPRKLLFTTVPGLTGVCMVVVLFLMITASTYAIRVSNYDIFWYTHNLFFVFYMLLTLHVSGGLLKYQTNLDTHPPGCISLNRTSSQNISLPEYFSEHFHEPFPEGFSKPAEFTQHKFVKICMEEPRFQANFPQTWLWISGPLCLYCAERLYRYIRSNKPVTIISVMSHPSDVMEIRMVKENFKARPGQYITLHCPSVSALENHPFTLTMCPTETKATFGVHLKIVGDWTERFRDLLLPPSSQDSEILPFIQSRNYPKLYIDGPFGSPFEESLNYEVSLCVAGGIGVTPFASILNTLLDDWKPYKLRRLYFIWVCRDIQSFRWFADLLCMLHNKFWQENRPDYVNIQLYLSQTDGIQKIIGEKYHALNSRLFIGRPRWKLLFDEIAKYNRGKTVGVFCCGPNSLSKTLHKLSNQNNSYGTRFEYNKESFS
Sequence of NADPH oxidase 2 (Homo sapiens) (P04839 whole entry, looked up): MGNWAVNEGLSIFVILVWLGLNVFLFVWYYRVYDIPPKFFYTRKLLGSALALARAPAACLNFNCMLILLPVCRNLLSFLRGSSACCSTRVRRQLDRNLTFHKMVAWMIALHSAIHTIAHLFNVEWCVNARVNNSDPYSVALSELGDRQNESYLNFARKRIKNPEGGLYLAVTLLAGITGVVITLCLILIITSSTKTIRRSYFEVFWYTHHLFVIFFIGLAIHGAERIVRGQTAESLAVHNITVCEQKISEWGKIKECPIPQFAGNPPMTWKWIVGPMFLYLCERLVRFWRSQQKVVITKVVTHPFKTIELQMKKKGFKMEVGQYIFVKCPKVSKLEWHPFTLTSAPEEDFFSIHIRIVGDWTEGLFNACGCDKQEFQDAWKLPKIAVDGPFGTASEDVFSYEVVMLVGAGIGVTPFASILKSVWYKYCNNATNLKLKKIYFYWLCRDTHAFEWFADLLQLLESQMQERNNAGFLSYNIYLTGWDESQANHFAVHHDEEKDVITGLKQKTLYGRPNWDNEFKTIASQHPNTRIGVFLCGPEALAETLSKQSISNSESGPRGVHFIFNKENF

Consider `CC(C)(C)N1C(=O)[C@H]2[C@H]3[C@H](O)[C@H](O)CC(=NNC(=O)OCc4ccccc4)[C@@H]3CC[C@H]2C1=O`, for which the composite z-score was -0.0841 in test [1]; 0.171 in [6]; -0.13 in test [7]; 0.472 with Torsin-1A (Homo sapiens) [8]; 0.322 in the test with Torsin-1A (Homo sapiens) [9]; 0.226 in [10]. In [12], this molecule yielded a composite z-score of -0.153. Further, the z-score is 0.633 (inactive) in test [2]; -0.0893 (inactive) in [3]; -0.0258 (inactive) in test [4]; 0.314 (inactive) in test [5]; 0.323 (inactive) in test [11]; 0.0391 (inactive) in test [13]. The z-score in [14] was 0.193 (inactive); in test [15] it was -0.279 (inactive); in [16] it was -0.385 (inactive); in test [17] it was -0.731; in test [18] it was 0.788 (inactive); in [19], 0.739 (inactive). Also, the z-score in test [20] was 0.0356.

Turning to `CCc1cc2c(nc1CC)CCN(CCC(C)=NOC[C@@H](C)[C@H](OCc1ccccc1)C(C)C)C2`, the composite z-score in [1] is -0.608; in [6], -1.39; in test [7], -0.302; with Torsin-1A (Homo sapiens) [8] it was -0.94; with Torsin-1A (Homo sapiens) [9], -1.22; in [10] it was -0.267. This molecule yielded a composite z-score in [12] of -1.28. The z-score in test [2] is -1.09 (inactive); in test [3] it was 0.241 (inactive); in [4] it was 0.387 (inactive); in [5], 0.113 (inactive); in [11], -0.64 (inactive); in test [13] it was 1.29 (inactive). Further, the z-score in [14] was -2.02 (inactive); in test [15], 0.513 (inactive); in test [16], -2.16 (inactive); in test [17], 1.35; in [18], -2.3 (inactive); in [19] it was -0.642 (inactive). The z-score in test [20] is -4.09.

Turning to `C=CC[C@@H]1C=C[C@H](ON=C[C@@H](NS(=O)(=O)c2ccc(C)cc2)[C@H](C)C=CCC(=O)OC)[C@@H](CO)O1`, the composite z-score was -0.116 in test [1]; -0.407 in test [6]; 0.138 in test [7]; 0.359 with Torsin-1A (Homo sapiens) [8]; 0.634 with Torsin-1A (Homo sapiens) [9]; 0.416 in test [10]. The composite z-score in test [12] was -0.191. Moreover, the z-score was 0.182 (inactive) in [2]; 1.33 (inactive) in test [3]; 0.848 (inactive) in test [4]; 0.983 (inactive) in test [5]; 0.171 (inactive) in test [11]; 1.16 (inactive) in [13]. Further, the z-score in test [14] was 0.278 (inactive); in test [15], 0.0436 (inactive); in test [16], 0.343 (inactive); in test [17], -0.738; in [18], -0.0272 (inactive); in test [19], 0.118 (inactive). Besides, in test [20], the z-score was -0.286.

As for `C=CC[C@@H]1C=C[C@H](ON=CC[C@@H]2C=C[C@H](OC(C)=O)[C@@H](COC(C)=O)O2)[C@@H](CO)O1`, the composite z-score is 0.521 in test [1]; 1.54 in test [6]; 0.113 in test [7]; -0.161 with Torsin-1A (Homo sapiens) [8]; 0.259 with Torsin-1A (Homo sapiens) [9]; 0.925 in [10]. For the same molecule, in [12], the composite z-score was 0.455. Also, the z-score in [2] was 0.0101 (inactive); in test [3], -0.325 (inactive); in test [4], -1.21 (inactive); in test [5], -0.66 (inactive); in [11], 0.4 (inactive); in [13], 0.551 (inactive). Besides, the z-score is 0.538 (inactive) in [14]; -0.0293 (inactive) in test [15]; 0.393 (inactive) in test [16]; 0.166 in [17]; -0.893 (inactive) in test [18]; 0.319 (inactive) in test [19]. In addition, the z-score in test [20] was found to be 1.03.

In the case of `COC(=O)[C@@H]1CC[C@H](C)[C@@H](c2ccc(Br)cc2)N1`, the composite z-score is 0.224 in [1]; 0.0708 in [6]; 0.0705 in [7]; 0.387 in the test with Torsin-1A (Homo sapiens) [8]; 0.0795 in the test with Torsin-1A (Homo sapiens) [9]; -0.0173 in test [10]. Further, the composite z-score in test [12] is -0.0879. The z-score in test [2] is 0.336 (inactive); in [3] it was -0.984 (inactive); in test [4], 0.372 (inactive); in test [5], -0.257 (inactive); in test [11] it was -0.824 (inactive); in test [13] it was -0.452 (inactive). The z-score in test [14] is -0.219 (inactive); in test [15], -0.772 (inactive); in test [16] it was -0.0454 (inactive); in test [17] it was -0.0984; in test [18], 1.62 (inactive); in [19] it was -1.48 (inactive). Also, the z-score in test [20] is -0.595.

Consider `CO[C@H]1COC(=O)[C@H](CCSC)NC(=O)CC=C[C@@H](C)[C@H](OC)COC(=O)[C@@H](OCc2ccccc2)C=C[C@@H]1C`, for which the composite z-score in test [1] is 0.211; in test [6], -0.0966; in [7], -0.101; with Torsin-1A (Homo sapiens) [8] it was 1.78; in the test with Torsin-1A (Homo sapiens) [9], 0.732; in [10], 1.9. The composite z-score in test [12] is -0.173. Moreover, the z-score was -1.45 (inactive) in test [2]; -0.128 (inactive) in [3]; -0.0638 (inactive) in test [4]; 0.74 (inactive) in [5]; 0.319 (inactive) in [11]; 0.463 (inactive) in test [13]. Besides, the z-score in test [14] was 0.191 (inactive); in test [15], 1.17 (inactive); in [16], 0.367 (inactive); in test [17] it was -0.378; in [18] it was 0.167 (inactive); in [19] it was 0.25 (inactive). In addition, in test [20], the z-score is -0.911.

On to `CCOC(=O)NN=C1C[C@@H](O)[C@@H](O)[C@@H]2[C@@H]3C(=O)N(c4ccc(F)cc4F)C(=O)[C@@H]3CC[C@H]12`, for which the composite z-score in [1] is 0.199; in test [6], -0.0442; in test [7], -0.0962; with Torsin-1A (Homo sapiens) [8], 0.49; in the test with Torsin-1A (Homo sapiens) [9] it was 0.381; in test [10], 0.404. Besides, the composite z-score in test [12] was -0.0106. The z-score in test [2] is -4.03 (inactive); in [3] it was -1.05 (inactive); in test [4] it was -0.296 (inactive); in [5] it was 0.409 (inactive); in [11], -0.57 (inactive); in [13], 1.03 (inactive). Moreover, the z-score is -1.41 (inactive) in test [14]; 0.465 (inactive) in test [15]; -1.75 (inactive) in test [16]; 0.245 in test [17]; -4.88 (inactive) in [18]; -1.81 (inactive) in test [19]. Besides, in [20], the z-score was -0.472.

`COC(=O)[C@H](C)NC(=O)CC=C[C@@H](C)[C@@H]1C=C[C@H](O)[C@@H](CO)O1`: the composite z-score was 0.355 in test [1]; 0.116 in test [6]; -0.0918 in [7]; 0.945 in the test with Torsin-1A (Homo sapiens) [8]; 0.394 with Torsin-1A (Homo sapiens) [9]; 1.39 in [10]. In [12], this molecule gave a composite z-score of -0.269. Moreover, the z-score in test [2] is 0.301 (inactive); in test [3] it was 1 (inactive); in test [4], -0.434 (inactive); in test [5], 0.222 (inactive); in test [11], 0.645 (inactive); in test [13], -0.488 (inactive). For the same molecule, the z-score in test [14] is 0.544 (inactive); in [15], -0.0002 (inactive); in [16] it was 0.0748 (inactive); in test [17], 0.244; in [18] it was 0.534 (inactive); in test [19] it was 0.62 (inactive). Also, the z-score in test [20] was -0.231.
